Data as given in ChEMBL document CHEMBL2218924, “A broad activity screen in support of a chemogenomic map for kinase signalling research and drug discovery” (Biochem J, 2013).

How the values were obtained:
[1] = biological target: T1, Ephrin type-A receptor 3 (Homo sapiens) (UniProt P29320); details: at 10 µM
T1 sequence (whole entry): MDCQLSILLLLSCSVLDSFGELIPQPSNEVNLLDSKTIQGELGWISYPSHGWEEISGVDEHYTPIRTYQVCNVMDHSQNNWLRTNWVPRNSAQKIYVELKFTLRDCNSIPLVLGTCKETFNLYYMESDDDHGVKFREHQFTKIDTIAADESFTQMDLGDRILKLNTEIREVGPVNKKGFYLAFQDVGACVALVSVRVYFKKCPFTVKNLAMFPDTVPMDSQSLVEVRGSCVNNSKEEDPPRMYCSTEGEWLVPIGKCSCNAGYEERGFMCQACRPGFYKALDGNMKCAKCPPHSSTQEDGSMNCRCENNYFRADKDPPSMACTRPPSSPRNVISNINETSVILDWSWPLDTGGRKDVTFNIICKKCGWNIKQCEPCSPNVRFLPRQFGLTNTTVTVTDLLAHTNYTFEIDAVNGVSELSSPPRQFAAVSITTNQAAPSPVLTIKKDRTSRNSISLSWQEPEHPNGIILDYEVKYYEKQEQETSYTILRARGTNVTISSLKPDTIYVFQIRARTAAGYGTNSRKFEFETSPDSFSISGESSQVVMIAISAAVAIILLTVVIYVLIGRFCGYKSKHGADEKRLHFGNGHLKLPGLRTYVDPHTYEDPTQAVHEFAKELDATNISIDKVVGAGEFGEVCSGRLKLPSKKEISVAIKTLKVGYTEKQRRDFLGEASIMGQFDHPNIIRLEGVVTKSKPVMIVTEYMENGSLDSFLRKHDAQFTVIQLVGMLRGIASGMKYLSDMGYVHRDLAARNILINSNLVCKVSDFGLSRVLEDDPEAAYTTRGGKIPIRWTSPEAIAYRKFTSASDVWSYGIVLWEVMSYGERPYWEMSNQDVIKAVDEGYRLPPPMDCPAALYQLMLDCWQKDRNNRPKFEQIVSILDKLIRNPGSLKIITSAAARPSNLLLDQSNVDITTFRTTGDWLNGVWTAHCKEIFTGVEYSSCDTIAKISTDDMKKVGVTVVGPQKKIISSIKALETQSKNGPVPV

[2] = biological target: Ephrin type-A receptor 4 (Homo sapiens) (UniProt P54764); details: at 1 µM
Sequence of Ephrin type-A receptor 4 (Homo sapiens) (P54764 whole entry): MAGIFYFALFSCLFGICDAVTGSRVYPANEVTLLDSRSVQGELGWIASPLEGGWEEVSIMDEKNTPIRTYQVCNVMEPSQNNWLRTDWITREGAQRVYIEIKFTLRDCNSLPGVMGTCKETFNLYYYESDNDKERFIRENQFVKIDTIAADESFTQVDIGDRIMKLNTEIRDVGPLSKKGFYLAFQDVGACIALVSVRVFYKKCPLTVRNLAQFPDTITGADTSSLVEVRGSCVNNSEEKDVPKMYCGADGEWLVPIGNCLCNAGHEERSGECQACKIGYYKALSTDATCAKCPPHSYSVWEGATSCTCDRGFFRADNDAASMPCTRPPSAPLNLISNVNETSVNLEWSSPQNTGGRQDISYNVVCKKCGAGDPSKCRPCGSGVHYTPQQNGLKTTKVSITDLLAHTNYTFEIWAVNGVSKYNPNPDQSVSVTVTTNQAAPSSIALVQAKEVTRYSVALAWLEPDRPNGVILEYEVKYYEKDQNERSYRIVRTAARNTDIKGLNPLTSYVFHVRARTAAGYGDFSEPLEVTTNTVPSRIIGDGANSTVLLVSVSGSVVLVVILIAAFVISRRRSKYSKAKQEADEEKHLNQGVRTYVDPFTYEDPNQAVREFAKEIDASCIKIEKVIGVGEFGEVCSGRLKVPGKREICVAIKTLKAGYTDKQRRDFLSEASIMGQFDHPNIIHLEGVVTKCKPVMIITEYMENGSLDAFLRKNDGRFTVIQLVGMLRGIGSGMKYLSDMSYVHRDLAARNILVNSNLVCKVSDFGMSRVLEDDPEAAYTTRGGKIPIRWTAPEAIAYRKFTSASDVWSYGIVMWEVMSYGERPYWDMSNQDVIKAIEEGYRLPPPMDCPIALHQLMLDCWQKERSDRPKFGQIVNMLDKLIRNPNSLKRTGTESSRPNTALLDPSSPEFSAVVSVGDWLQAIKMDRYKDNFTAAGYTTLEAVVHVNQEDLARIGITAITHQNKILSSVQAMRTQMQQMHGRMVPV

[3] = biological target: Ephrin type-A receptor 4 (Homo sapiens) (UniProt P54764); details: at 10 µM
[4] = biological target: Ephrin type-A receptor 5 (Homo sapiens) (UniProt P54756); details: at 1 µM
Sequence of Ephrin type-A receptor 5 (Homo sapiens) (P54756 whole entry): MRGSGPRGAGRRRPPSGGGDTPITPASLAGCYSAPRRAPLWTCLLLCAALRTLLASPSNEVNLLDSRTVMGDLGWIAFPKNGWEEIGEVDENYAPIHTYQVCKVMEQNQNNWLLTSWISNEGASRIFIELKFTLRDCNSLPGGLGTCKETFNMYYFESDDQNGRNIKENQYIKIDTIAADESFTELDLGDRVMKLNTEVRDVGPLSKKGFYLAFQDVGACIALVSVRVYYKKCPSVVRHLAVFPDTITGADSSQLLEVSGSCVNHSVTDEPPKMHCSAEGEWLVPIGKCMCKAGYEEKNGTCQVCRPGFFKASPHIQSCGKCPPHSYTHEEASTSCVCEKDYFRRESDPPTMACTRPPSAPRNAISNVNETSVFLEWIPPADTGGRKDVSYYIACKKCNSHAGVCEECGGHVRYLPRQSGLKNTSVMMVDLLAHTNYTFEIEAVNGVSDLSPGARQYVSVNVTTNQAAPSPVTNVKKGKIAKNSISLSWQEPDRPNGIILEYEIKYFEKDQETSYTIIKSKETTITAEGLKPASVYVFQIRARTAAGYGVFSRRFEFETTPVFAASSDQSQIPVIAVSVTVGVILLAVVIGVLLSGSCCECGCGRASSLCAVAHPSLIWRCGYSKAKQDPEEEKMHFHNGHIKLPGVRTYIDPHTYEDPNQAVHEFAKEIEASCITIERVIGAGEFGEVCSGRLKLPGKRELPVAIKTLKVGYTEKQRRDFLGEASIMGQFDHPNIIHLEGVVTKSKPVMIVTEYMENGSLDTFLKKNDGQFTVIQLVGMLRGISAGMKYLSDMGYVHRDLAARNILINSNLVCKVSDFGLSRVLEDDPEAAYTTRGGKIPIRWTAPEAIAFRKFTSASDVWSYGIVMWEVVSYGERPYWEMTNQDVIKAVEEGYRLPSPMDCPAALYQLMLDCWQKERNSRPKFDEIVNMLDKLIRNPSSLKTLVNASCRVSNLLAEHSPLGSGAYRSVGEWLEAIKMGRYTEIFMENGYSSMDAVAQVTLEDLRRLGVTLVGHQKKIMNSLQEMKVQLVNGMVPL

[5] = biological target: Ephrin type-A receptor 5 (Homo sapiens) (UniProt P54756); details: at 10 µM
[6] = biological target: Ephrin type-A receptor 7 (Homo sapiens) (UniProt Q15375); details: at 1 µM
Sequence of Ephrin type-A receptor 7 (Homo sapiens) (Q15375 28-998 limits assumed): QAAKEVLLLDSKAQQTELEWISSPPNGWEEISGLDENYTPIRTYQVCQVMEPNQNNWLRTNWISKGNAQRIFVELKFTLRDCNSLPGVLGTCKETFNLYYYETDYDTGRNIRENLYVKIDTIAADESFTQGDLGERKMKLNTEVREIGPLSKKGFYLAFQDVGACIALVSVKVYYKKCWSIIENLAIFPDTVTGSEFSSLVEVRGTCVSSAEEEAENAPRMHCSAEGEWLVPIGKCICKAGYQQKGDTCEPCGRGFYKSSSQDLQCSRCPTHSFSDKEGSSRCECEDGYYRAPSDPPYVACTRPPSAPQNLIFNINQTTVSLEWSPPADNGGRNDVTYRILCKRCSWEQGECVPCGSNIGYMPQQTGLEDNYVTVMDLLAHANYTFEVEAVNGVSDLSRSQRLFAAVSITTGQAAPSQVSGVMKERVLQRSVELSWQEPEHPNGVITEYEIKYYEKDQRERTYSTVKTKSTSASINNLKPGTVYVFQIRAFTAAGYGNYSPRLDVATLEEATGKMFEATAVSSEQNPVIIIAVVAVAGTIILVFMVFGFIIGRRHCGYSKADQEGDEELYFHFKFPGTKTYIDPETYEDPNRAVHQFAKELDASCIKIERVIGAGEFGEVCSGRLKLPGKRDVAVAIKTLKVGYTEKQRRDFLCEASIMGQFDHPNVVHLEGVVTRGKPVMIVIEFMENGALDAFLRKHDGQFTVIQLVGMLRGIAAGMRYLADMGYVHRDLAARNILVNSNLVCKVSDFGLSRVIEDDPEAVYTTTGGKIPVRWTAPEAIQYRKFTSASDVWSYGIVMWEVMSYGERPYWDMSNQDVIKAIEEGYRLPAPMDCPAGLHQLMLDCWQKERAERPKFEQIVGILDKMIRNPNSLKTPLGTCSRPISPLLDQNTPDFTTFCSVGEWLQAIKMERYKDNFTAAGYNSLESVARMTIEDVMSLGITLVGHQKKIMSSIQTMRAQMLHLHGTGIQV

[7] = biological target: Ephrin type-A receptor 7 (Homo sapiens) (UniProt Q15375); details: at 10 µM
[8] = biological target: T2, Ephrin type-A receptor 8 (Homo sapiens) (UniProt P29322); details: at 1 µM
T2 sequence (whole entry): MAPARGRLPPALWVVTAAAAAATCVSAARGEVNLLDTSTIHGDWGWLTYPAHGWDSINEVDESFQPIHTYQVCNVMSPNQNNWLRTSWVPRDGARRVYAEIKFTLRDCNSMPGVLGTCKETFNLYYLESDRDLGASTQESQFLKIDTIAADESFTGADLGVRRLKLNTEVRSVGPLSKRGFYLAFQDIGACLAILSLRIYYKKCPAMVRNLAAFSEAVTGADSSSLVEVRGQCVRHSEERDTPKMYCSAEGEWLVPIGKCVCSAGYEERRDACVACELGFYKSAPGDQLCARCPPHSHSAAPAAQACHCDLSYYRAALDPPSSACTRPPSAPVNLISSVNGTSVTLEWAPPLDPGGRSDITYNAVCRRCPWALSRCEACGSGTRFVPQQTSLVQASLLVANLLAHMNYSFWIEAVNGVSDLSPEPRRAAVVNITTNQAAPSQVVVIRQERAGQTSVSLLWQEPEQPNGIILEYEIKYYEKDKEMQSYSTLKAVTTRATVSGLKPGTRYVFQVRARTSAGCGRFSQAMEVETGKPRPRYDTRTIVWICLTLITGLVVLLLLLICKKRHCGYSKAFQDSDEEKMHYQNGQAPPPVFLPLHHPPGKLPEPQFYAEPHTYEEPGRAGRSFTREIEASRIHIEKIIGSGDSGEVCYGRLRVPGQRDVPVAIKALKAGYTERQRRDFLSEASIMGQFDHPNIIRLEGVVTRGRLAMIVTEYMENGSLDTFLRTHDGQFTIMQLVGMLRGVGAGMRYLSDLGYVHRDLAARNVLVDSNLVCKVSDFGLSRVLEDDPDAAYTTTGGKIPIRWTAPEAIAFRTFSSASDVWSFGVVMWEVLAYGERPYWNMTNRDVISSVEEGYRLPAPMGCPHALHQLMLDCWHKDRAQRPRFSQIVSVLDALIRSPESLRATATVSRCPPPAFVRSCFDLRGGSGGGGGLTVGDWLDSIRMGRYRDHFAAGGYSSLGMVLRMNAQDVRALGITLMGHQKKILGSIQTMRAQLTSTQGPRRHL

[9] = biological target: T2, Ephrin type-A receptor 8 (Homo sapiens); details: at 10 µM
[10] = biological target: T3, Ephrin type-B receptor 1 (Homo sapiens) (UniProt P54762); details: at 1 µM
T3 sequence (whole entry): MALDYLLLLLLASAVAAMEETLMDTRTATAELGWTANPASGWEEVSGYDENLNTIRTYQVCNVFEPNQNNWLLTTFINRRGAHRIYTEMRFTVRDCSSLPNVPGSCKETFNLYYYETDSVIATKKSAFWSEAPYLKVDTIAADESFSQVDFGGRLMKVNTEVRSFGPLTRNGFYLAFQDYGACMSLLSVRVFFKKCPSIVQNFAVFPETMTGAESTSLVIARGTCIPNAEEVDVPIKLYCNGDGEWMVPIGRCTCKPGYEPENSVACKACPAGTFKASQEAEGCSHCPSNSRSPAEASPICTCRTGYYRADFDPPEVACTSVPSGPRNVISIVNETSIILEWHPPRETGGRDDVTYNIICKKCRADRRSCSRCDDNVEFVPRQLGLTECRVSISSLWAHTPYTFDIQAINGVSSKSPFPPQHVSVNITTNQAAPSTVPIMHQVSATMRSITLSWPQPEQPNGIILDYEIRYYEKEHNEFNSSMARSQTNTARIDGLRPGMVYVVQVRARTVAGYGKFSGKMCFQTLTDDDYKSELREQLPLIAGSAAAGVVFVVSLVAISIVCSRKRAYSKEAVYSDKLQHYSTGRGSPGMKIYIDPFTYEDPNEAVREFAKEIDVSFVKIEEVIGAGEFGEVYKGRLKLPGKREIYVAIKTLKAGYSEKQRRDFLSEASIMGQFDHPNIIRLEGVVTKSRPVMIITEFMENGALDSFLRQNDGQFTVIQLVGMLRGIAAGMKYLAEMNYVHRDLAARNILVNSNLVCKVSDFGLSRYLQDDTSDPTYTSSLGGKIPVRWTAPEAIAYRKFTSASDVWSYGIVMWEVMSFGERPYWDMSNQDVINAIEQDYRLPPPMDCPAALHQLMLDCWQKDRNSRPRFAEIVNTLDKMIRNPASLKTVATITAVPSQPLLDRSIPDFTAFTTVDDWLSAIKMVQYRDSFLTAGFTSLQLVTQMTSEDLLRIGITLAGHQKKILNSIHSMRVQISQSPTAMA

COc1ccc(CNc2nc(N(CCO)CCO)nc3c2ncn3C(C)C)cc1
residual activity [1]: 90% | residual activity [2]: 110% | residual activity [3]: 110% | residual activity [4]: 126% | residual activity [5]: 105% | residual activity [6]: 92% | residual activity [7]: 73% | residual activity [8]: 99% | residual activity [9]: 88% | residual activity [10]: 105%
